# Measurements taken from PubChem BioAssay (EPA / NIEHS).
# Activity calls are given as the source filed them. How the source made its calls: active means hit-call score of the fitted dose curve at least 0.9, where 1 is the maximum; inactive means score below 0.9.
# Read-out: Transforming growth factor beta 1 (TGFb1), TGFB1 (gene 7040)
# Experiment: BSK_BE3C_TGFb1: BioMAP Diversity Plus: BE3C Assay for Transforming growth factor beta 1 (TGFb1) Biomarker Activity (AID 2283036)
# Conditions: primary human bronchial epithelial cells; actives raise or lower the signal
# Method: BSK_BE3C is a cell-based, multiplexed-readout assay that uses bronchial epithelial cell, a human lung primary cell, with measurements taken at 24 hours after chemical dosing in a 96-well plate.BSK_BE3C_TGFb1 is an assay component measured in the BSK_BE3C assay. It measures TGF-b1 antibody related to regulation of gene expression using ELISA technology.Data from the assay component BSK_BE3C_TGFb1 was analyzed into 1 assay endpoint. This assay endpoint, BSK_BE3C_TGFb1, was analyzed with bidirectional fitting relative to DMSO as the negative control and baseline of activity. Using a type of binding reporter, gain or loss-of-signal activity can be used to understand changes in the signaling as they relate to the gene TGFB1. Furthermore, this assay endpoint can be referred to as a primary readout, because this assay has produced multiple assay endpoints where this one serves a signaling function. To generalize the intended target to other relatable targets, this assay endpoint is annotated to the growth factor intended target family, where the subfamily is transforming growth factor beta.
# The levels of cell surface (or secreted, indicated by the prefix "s") biomarker endpoints were measured by ELISA. Overt cytotoxicity to cells in confluent adherent cultures (all systems other than the BT system) was assessed by measuring total protein levels using sulforhodamine B (SRB) staining in parallel cultures at the time of biomarker measurements, indicated as SRB endpoints. For proliferation assays for adherent cell types, individual cell types are cultured at sub-confluence and relative cell numbers quantified by SRB staining at time points optimized for each system (48 h: 3C and CASM3C systems; 72 h: BT and HDF3CGF systems; 96 h: SAg system). SRB was performed by staining cells with 0.1% SRB after fixation with 10% TCA and reading wells at 560 nm.Viability and proliferation of PBMC (T cells) was quantified by Alamar Blue reduction for the SAg and BT systems. For PBMC viability (referred to as PBMC Cytotoxicity within the assay endpoint names), cells were plated (75,000/well in a 96-well plate) and then chemical samples added for 1 h before addition of activators, SEB and TSST-1 (20 ng/mL final concentration each). Cells were incubated for 90 h. Then, Alamar Blue (20 uL/well) (Invitrogen, Cat DAL1100) was added for 6 h, and the plates were read with a fluorescence microplate reader at 546/580 nm (excitation/emission). For PBMC proliferation, cells were plated and activated as above but incubated for only 16 h prior to addition of Alamar Blue. Plates were read after 6 h.
Structure (SMILES),outcome,AC50
O=P(OCCCl)(OCCCl)OCCCl,inactive,
c1ccc(N=Nc2ccccc2)cc1,inactive,
Cc1cc(N=Nc2ccccc2C)ccc1N,inactive,
CC(C)(C)OOC(C)(C)CCC(C)(C)OOC(C)(C)C,inactive,
CO[C@@H]1[C@H](OC(=O)NC(=O)CCl)CC[C@]2(CO2)[C@H]1[C@@]1(C)O[C@@H]1CC=C(C)C,inactive,
[Cl-].[Cl-].[Hg+2],,30.9 µM (active)
CNC(=O)Oc1cccc2c1OC(C)(C)C2,inactive,
c1ccc2c(c1)-c1cccc3cccc-2c13,inactive,
Cc1ccc(N=C=O)cc1N=C=O,inactive,
c1ccc(NNc2ccccc2)cc1,inactive,
CN(C)[C@@H]1C(=O)C(C(N)=O)=C(O)[C@@]2(O)C(=O)C3=C(O)c4c(O)cccc4[C@@](C)(O)[C@H]3C[C@@H]12,inactive,
CCN(CC)CCO,inactive,
Nc1ccc(Oc2ccc(N)cc2)cc1,inactive,
CC(C)(C)C(O)(CCc1ccc(Cl)cc1)Cn1cncn1 (stereo not given),inactive,
O=Cc1ccco1,inactive,
c1ccc2c(c1)oc1ccccc12,inactive,
CC(C)(O)c1cnn2c(-c3ccc(F)c(-c4c(F)cccc4C#N)c3)cnc2n1,,31.4 µM (active)
CCCSC(=O)N(CCC)CCC,inactive,
CC(C)(OOC(C)(C)c1ccccc1)c1ccccc1,inactive,
Clc1ccc(C(c2ccc(Cl)cc2)C(Cl)Cl)cc1,,34.6 µM (active)

Structure (SMILES),outcome,AC50
Cc1cccc(N)c1N,inactive,
Oc1ccccc1Cl,inactive,
COc1cc(C=O)cc2c1[C@H](COC(N)=O)[C@]1(OC(C)=O)ON2C[C@H]2[C@@H]1N2C(C)=O,,4.63 µM (active)
CCOC(=O)[C@]1(c2ccccc2)Oc2ccccc2[C@@H]1N,inactive,
CS(=O)(=O)NC(=O)c1cc(Oc2ccc(C(F)(F)F)cc2Cl)ccc1[N+](=O)[O-],inactive,
O=C1CCCO1,inactive,
ClC1=C(Cl)[C@]2(Cl)[C@H]3[C@H]([C@@H]4C=C[C@H]3C4)[C@@]1(Cl)C2(Cl)Cl,inactive,
Nc1ccc(N=Nc2ccccc2)cc1,inactive,
COP(=S)(OC)SCN1C(=O)c2ccccc2C1=O,inactive,
ClC1=C(Cl)C2(Cl)C3C(Cl)C=CC3C1(Cl)C2(Cl)Cl (stereo not given),,20 µM (active)
Cn1cc(-c2ccccc2)c(=O)c(-c2cccc(C(F)(F)F)c2)c1,inactive,
c1ccc(C2CO2)cc1 (stereo not given),inactive,
O=[N+]([O-])c1ccc(Oc2ccc(Cl)cc2Cl)cc1,inactive,
N#CC(Br)Br,inactive,
OCCOCCO,inactive,
CN(C)C(=O)Nc1ccc(Cl)cc1,inactive,
C=CCc1ccc2c(c1)OCO2,inactive,
CCCCOC(=O)c1ccccc1C(=O)OCc1ccccc1,inactive,
Nc1ccc(Cl)cc1N,inactive,
Cc1ccc(N)cc1,inactive,
